Measurements published in PubChem BioAssay (NCI).
This is part of a sample that, as a whole, favours compounds with a hit. Of some 83,000 tested, about 20% had one in any assay.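 Growth was measured after 48 h exposure to one concentration of compound in 96-well plates. Values under 10 count as active.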 Unmarked numbers belong to inactive results. Activity calls are given as the source filed them.

Assays:
Test in all cases: NCI-60 one-dose screen, 48 h (100 = growth as untreated, 0 = no growth, -100 = all killed)
Conditions in all cases: 10 µM unless noted
NCI-H23 lung = tested on: NCI-H23 lung
NCI-H226 lung = tested on: NCI-H226 lung
NCI-H322M lung = tested on: NCI-H322M lung
HOP-62 NSCLC = tested on: HOP-62 NSCLC
NCI-H460 lung = tested on: NCI-H460 lung
HOP-92 NSCLC = tested on: HOP-92 NSCLC
NCI-H522 lung = tested on: NCI-H522 lung
A549/ATCC NSCLC = tested on: A549/ATCC NSCLC
786-0 renal = tested on: 786-0 renal
COLO 205 colon = tested on: COLO 205 colon
DU-145 prostate = tested on: DU-145 prostate
K-562 leukemia = tested on: K-562 leukemia
MALME-3M melanoma = tested on: MALME-3M melanoma
MDA-MB-231 breast = tested on: MDA-MB-231 breast
RXF 393 renal = tested on: RXF 393 renal
SF-268 CNS = tested on: SF-268 CNS
SF-295 CNS = tested on: SF-295 CNS
UACC-257 melanoma = tested on: UACC-257 melanoma
M14 melanoma = tested on: M14 melanoma

| Compound | growth (NCI-H23 lung) | growth (NCI-H226 lung) | growth (NCI-H322M lung) | growth (HOP-62 NSCLC) | growth (NCI-H460 lung) | growth (HOP-92 NSCLC) | growth (NCI-H522 lung) | growth (A549/ATCC NSCLC) | growth (786-0 renal) | growth (COLO 205 colon) | growth (DU-145 prostate) | growth (K-562 leukemia) | growth (MALME-3M melanoma) | growth (MDA-MB-231 breast) | growth (RXF 393 renal) | growth (SF-268 CNS) | growth (SF-295 CNS) | growth (UACC-257 melanoma) | growth (M14 melanoma) |
| --- | --- | --- | --- | --- | --- | --- | --- | --- | --- | --- | --- | --- | --- | --- | --- | --- | --- | --- | --- |
| Cc1ccc(Nc2nc(N)nc(Nc3ccc4ccccc4c3)n2)cc1 | 69.2% | 89.8% | 52.4% | 47% | 14.6% | 21.1% | 6.88% (active) | 30.9% | 46.6% | 18.7% | 58.5% | 20.2% | 83.9% | 47.9% | 27.3% | 46.3% | 53.3% | 54.3% | 44% |
| C=C1CCC2C3(C)COC(c4cccc(Cl)c4)OC3CCC2(C)C1/C=C/C1=CCOC1=O (stereo not drawn) | 38.2% | 61% | 90.2% | 76.7% | 36.2% | 98.2% | 57.8% | 58.4% | 65.9% | 106% | 79.1% | 24.3% | 84.6% | 80.1% | 80.9% | 83.7% | 45.7% | 57.4% | 83.6% |
| C=C1CCC2C3(C)COC(c4ccc(SC)cc4)OC3CCC2(C)C1C/C=C1/C(=O)OCC1O (stereo not drawn) | 44.9% | 48.7% | 102% | 107% | 81.8% | 81.7% | 73.3% | 83.6% | 78.4% | 72.3% | 88.1% | 20.1% | 100% | 87.9% | 42.6% | 88.7% | 81.9% | 91.5% | 69.3% |
| Nc1nc2c(c3ncccc13)C(c1ccc(Cl)c(Cl)c1)Cc1ncccc1-2 (stereo not drawn) | 32.7% | 70.8% | 40.9% | 28% | 12.5% | 59% | -6.27% (active) | 22.7% | 29.9% | 1.52% (active) | 35.5% | 11% | 47.1% | 28.9% | -25.4% (active) | 44.8% | 1.19% (active) | 35.4% | 20% |
| COc1cc(C2C(C(=O)c3cccs3)=C(O)C(=O)N2CCN2CCOCC2)cc(OC)c1OC (stereo not drawn) | 103% | 103% | 102% | 107% | 101% | 99.8% | 92.2% | 104% | 103% | 111% | 106% | 116% | 107% | 111% | 100% | 97.9% | 100% | 108% | 99.6% |
| O=C(CN1CCN(c2cc3c(cc2F)c(=O)c(C(=O)O)cn3C2CC2)CC1)Nc1nc(-c2ccc(Cl)cc2)cs1 | 16.5% | 43.3% | 28.1% | 25.7% | 6.86% (active) | -5.35% (active) | 6.46% (active) | 11.4% | 29.1% | 63.2% | 32% | 25.3% | 31.6% | 24.6% | 23.3% | 29.7% | 10.8% | 7.83% (active) | 27.5% |
| COc1cc(OC)c(/C=C/S(=O)(=O)Cc2ccc(OC)c(N)n2)c(OC)c1 | 26.6% | 59.6% | 36.3% | 11.6% | 8.27% (active) | 79.9% | -36.1% (active) | 6.41% (active) | 15.9% | -70.7% (active) | 2.86% (active) | 8.04% (active) | 59.2% | 15.3% | 43.8% | 39% | 6.52% (active) | 47.8% | 11.2% |
